Compounds without any hit were thinned out: in the full panel of roughly 83,000, 20% have a hit.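 The test compound was applied at a single concentration to cells in 96-well plates for 48 hours, and percent growth was recorded.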 Activity calls are given as the source filed them. Rule for the calls: active = growth percent below 10; inactive = the rest.
System: HL-60(TB) leukemia
Assay: NCI-60 one-dose screen, 48 h (100 = growth as untreated, 0 = no growth, -100 = all killed)
Conditions: 10 µM unless noted

SMILES	growth
CN1CCC(=C2c3ccccc3C=Cc3ccccc32)CC1	85.1% (inactive)
CCCCn1c(-c2ccc(C(=O)O/N=C(\N)c3ccc4ccccc4c3)cc2)nc(-c2ccccc2)c1-c1ccccc1	23.8% (inactive)
O=Cc1ccc(-c2cn3ccnc3c(-c3ccc4ncn(Cc5ccccc5)c4c3)n2)cc1	83.5% (inactive)
C=C1C(=O)O[C@H]2[C@H]1CC/C(CNC(=O)c1cccc3ccccc13)=C\CC[C@@]1(C)O[C@@H]21	-23.9% (active)
Cc1nc2cc(Nc3nc(Nc4ccc(F)cc4)nc(N4CCCC4)n3)ccc2n1Cc1ccccc1	-41.5% (active)
CCOC(=O)c1sc2nc(-c3cc4ccccc4o3)cc(-c3ccc(Cl)cc3)c2c1N	108% (inactive)
COc1ccc(-c2nc(/C=C3\SC(=NCc4ccccc4)NC3=O)c3ccccn23)cc1	-7.59% (active)
CS(=O)(=O)c1ccc(-c2cc3c(oc2=O)-c2ccccc2OC3O)cc1 (stereo not given)	93.5% (inactive)
Cc1cc(N2CCN(c3ccnc4cc(Cl)ccc34)CC2)nc(N2CCOCC2)n1	69.5% (inactive)
NC(=O)c1c(NC(=O)/C=C/c2cccs2)sc2c1CCC(=O)C2	2.8% (active)
CSc1cnc2ccccc2n1	90.3% (inactive)
O=C1N=c2cc3c(cc2=C/C1=C/c1sc(=S)n(CCc2ccc(O)cc2)c1O)OCCO3	48.1% (inactive)
CN1CC[C@@H](c2c(O)cc(O)c3c(=O)cc(-c4ccccc4Cl)oc23)[C@@H]1CO	-28.6% (active)
NC(=O)NCCCC(N)C(=O)O (stereo not given)	105% (inactive)
COc1cc2oc(-c3cccc(C(=O)Nc4ccc(Cl)cc4)c3)cc(=O)c2c(OC)c1OC	-11.1% (active)
Clc1ccc(SSc2ccc(Cl)cc2)cc1	102% (inactive)
Cc1ccc(C2=NN(c3ccc(S(C)(=O)=O)cc3)C(=O)CC2)cc1	-12% (active)
Cc1cc(C(C)(C)CC(C)(C)C)ccc1OCCOCC[N+](C)(C)Cc1ccccc1	-67.1% (active)
OCCNCCNc1c2ccccc2nc2ccccc12	86.2% (inactive)
COc1ccc2c(c1)oc1c(C)c3c(c(C)c12)C(=O)N(Nc1ccccc1)C3=O	107% (inactive)

SMILES	growth
Clc1ccc(N2N=C(c3cccc(Nc4ccncc4)c3)CC2c2ccc3c(c2)OCO3)cc1 (stereo not given)	22.5% (inactive)
O=C(Nc1ncc(Cc2ccccc2)s1)c1ccc2c(c1)OCCO2	-48.6% (active)
Cc1ccc(-c2csc(N(C(=O)N3CCN(c4cc5c(cc4F)c(=O)c(C(=O)O)cn5C4CC4)CC3)c3ccccc3)n2)cc1	1.91% (active)
COc1cc2nc(Nc3cccc(NC(C)=O)c3)nc(N)c2cc1OC	102% (inactive)
O=C(Nc1cccc(C(F)(F)F)c1)Nc1ccc(OCc2nnc(-c3ccc(Cl)cc3)o2)c(F)c1	92.5% (inactive)
C/C=C/C1OCC(CC)C(CCC)O1 (stereo not given)	88.1% (inactive)
COc1cccc2cc(-c3cc4ccccc4[nH]3)/c(=N/C(=S)Nc3ccc(C)cc3)oc12	98.1% (inactive)
CC(CN)[C@@H]1CC[C@]2(CO)CC[C@]3(C)[C@H](CC[C@@H]4[C@@]5(C)CCC(NCCO)C(C)(C)[C@@H]5CC[C@]43C)[C@@H]12 (stereo not given in full)	60% (inactive)
COc1cc(/C=C/c2cc(/C=C/c3ccc(O)c(OC)c3)n(C(=O)Nc3ccc(C)cc3)n2)ccc1O	-28.2% (active)
CCOC(=O)C1=C(C)N=C2SC=C(c3ccc(F)cc3)N2[C@H]1c1cn(-c2ccccc2)nc1-c1ccc(Cl)cc1	88.3% (inactive)
Cn1c(=O)c2[nH]c(CC(=O)O)nc2n(C)c1=O	110% (inactive)
O=C(CCCSc1nc(-c2ccccc2)cc(-c2ccccc2)n1)NO	-26.2% (active)
COc1cc(-c2nc3sccn3c2-c2ccnc(NCCNS(=O)(=O)c3ccc(F)cc3)n2)ccc1F	-17.4% (active)
Cc1nc2sc(C(=O)Nc3ccccc3)c(N)c2cc1C(=O)/C=C/c1ccccc1	3.44% (active)
O=C1CCCC=CC[C@H]2C=C(Cl)C(=O)C2=CC[C@H](CCCCC(F)(F)F)OC(=O)CCCC=CC[C@H]2C=C(Cl)C(=O)C2=CC[C@H](CCCCC(F)(F)F)OC(=O)CCCC=CC[C@H]2C=C(Cl)C(=O)C2=CC[C@H](CCCCC(F)(F)F)O1	27.6% [6.25 µM] (inactive)
CN(C)CCOc1ccc(/C(=C(/CCCCCCCCCC[P+](c2ccccc2)(c2ccccc2)c2ccccc2)c2ccccc2)c2ccccc2)cc1	-62.1% (active)
N=C(N)N=Nc1ccc(NN=C(N)N)c2ccccc12	113% (inactive)
CC(C)C[C@@H](C(=O)N[C@H](C(=O)OC1CCCC1)c1ccccc1)[C@H](O)C(=O)NO	35.9% (inactive)
CN(CCOc1ccc(C#N)cc1)CCOc1ccc(C#N)cc1	42.4% (inactive)
O=[N+]([O-])c1cccc(/C=C/c2ccccn2)c1	120% (inactive)

Reference: PubChem BioAssay (NCI)
